Source: PubChem
SMARCA2 act – activators of SMARCA2 function; MG213 cells, MMTV-luciferase reporter, dexamethasone, overnight; activation, % at 9.1 µM; 370,000 tested, 1% active; in the data active = activation above about 7.8%;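 note: 0% = vehicle wells and 100% = reference activator wells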
ssDAF12 agonist – S. stercoralis DAF-12 activation, primary screen; HEK293 ssDAF-12/GRIP1 lit1-tk-luc reporter, luminescence; % of 3 µM dafachronic acid response; activation, % at 6.8 µM; 370,000 tested, 1% active; AID 652126;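 active = activation above the mean over all tested compounds plus 3 SD, cut at about 0.9% in these data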;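 note: 0% = DMSO-only wells and 100% = 3 µM delta7-dafachronic acid wells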
DAX1 inh – inhibitors of DAX1 repression of SF-1 activated StAR promoter; HEK293T StAR-luciferase reporter, SF-1/DAX-1 repression relief; 370,000 tested, 1.1% active; inhibition, % at 6.8 µM;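 active = inhibition above the mean over all tested compounds plus 3 SD, cut at about 3.6% in these data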;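 note: 0% = DAX-1 cells with DMSO and 100% = cells lacking DAX-1 with DMSO; higher inhibition means more luminescence from relief of DAX-1 repression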
hcDAF12 agonist – activators of H. contortus DAF-12 nuclear receptor; HEK293 hcDAF-12 lit1-tk-luc reporter, luminescence; 0% DMSO, 100% Δ7-dafachronic acid; activation, % at 6.8 µM; 370,000 tested, 1.4% active;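 active = activation above the mean of all tested compounds plus 3 SD, cut at about 5.5% in these data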;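 note: 100% = response to 3 µM Δ7-dafachronic acid high control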
hgDAF12 agonist – activates the H. glycines DAF-12 receptor ligand-binding domain; 370,000 tested, 1.8% active; HEK293 GAL4-hgDAF12 UAS-luciferase reporter, agonist luminescence; normalized to butyrate control; activation, % at 6.8 µM;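 active = activation above a cutoff set at the mean of all screened compounds plus 3 SD, cut at about 10% in these data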;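 note: 0% = DMSO wells and 100% = sodium butyrate wells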
LXRb hcDAF ctr – counter-screen for hcDAF-12 agonists: agonists of human LXR-beta | shares compounds with hcDAF12 agonist | HEK293 Gal4-LXR tk-luc reporter, luminescence, 24 h; normalized: DMSO 0%, positive control 100% | activation, % at 6.8 µM | 3,400 tested, under 10 active;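 active = mean percent activation of the reporter above a cutoff set as the average over tested compounds plus their standard deviation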
Target sequence (P55055 whole entry, looked up, the tested form may be a part): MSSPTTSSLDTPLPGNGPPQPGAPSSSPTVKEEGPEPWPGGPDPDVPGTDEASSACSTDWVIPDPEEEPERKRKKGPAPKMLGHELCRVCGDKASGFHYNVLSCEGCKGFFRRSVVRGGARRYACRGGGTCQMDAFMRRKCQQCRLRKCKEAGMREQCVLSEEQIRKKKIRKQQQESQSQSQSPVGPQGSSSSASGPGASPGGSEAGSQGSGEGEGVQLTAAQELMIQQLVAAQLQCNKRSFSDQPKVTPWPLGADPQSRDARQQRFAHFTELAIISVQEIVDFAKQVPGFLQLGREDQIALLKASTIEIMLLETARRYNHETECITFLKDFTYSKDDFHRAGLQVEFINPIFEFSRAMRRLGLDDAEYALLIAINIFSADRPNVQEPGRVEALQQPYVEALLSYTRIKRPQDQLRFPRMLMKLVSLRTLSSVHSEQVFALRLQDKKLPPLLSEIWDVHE
hcDAF12 conf – hcDAF-12 agonism, confirmation assay | activation, % at 6.8 µM | HEK293 hcDAF-12 lit1-tk-luc reporter, luminescence; % of Δ7-dafachronic acid response | shares compounds with hcDAF12 agonist | 3,400 tested, 61% active;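 active = mean activation across triplicate tests above the threshold derived from the earlier primary screen, cut at about 5.5% in these data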;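 note: 0% = DMSO only wells and 100% = 3 µM Δ7-dafachronic acid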
* marks the source's active call; other numbers are inactive results; nt = no result shown. Most compounds without a hit are left out; they make up all but 4.2% or so of the library.

SMILES	SMARCA2 act	ssDAF12 agonist	DAX1 inh	hcDAF12 agonist	hgDAF12 agonist	LXRb hcDAF ctr	hcDAF12 conf
COc1ccccc1CNC(=O)N1CCC(c2nc3ccc(Cl)cc3[nH]2)CC1	-4	-1	-2	-3	-2	nt	nt
CN(C)c1ccc(C2Nc3cccc4cccc(c34)N2)cc1	1	1.6*	1	8.4*	4	0	8.3*
COc1ccc(Cl)cc1-c1nc(N)nc(N(C)C)n1	-1	-2	0	-1	-2	nt	nt
Cc1ccc(NC(=O)[C@H]2CC(=O)O[C@@H]2c2ccccc2)c(C)c1	-4	-2	0	3	1	nt	nt
Fc1ccccc1Cn1ccc2ccc(-c3ccc4ccn(Cc5ccccc5)c4c3)cc21	-1	-1	2	0	2	nt	nt
O=C(NCCc1ccccc1)OCc1cn(Cc2ccc(F)cc2)nn1	-2	0	1	-1	0	nt	nt
COc1cccc(NC(=O)CN(C)C(=O)C2=COCCO2)c1	-3	-1	3	4	1	nt	nt
O=C(c1cc2ccccc2o1)N(Cc1ccco1)Cc1cccs1	1	0	-1	0	1	nt	nt
Cn1cccc1/C=C1\Cc2ccccc2C1=O	6	1.7*	3.9*	12*	19*	2	9.4*
Oc1ccc(-c2nccc(-c3cccs3)n2)cc1	3	1.0*	2	12*	14*	1	11*
Cc1cc(/C=C2\SC(=S)NC2=O)c(C)n1-c1ccccc1	5	1.6*	2	13*	8	1	13*
NC(=O)c1ccc(CSc2nc3ccccc3s2)cc1	2	1	1	8.1*	8	0	4
COc1ccc(Br)cc1/C=N/N1C(=O)CSC1=S	-2	0	0	7.1*	0	0	4
Cc1ccc(-c2cc(=O)c3cc(C)ccc3[nH]2)cc1	3	1	1	7.0*	8	1	7.0*
O=C1CC(O)C(Cc2ccccc2)N1 (stereo unspecified)	-4	0	0	-1	3	nt	nt
CCCN(CC1CC1)c1c2c(nc3ncnn13)CCCC2	-5	-1	-1	-3	0	nt	nt
O=C(Nc1ccc(Cl)cc1)[C@@H]1[C@@H]2C(=O)N(c3ccc4ccccc4c3)C(=O)[C@@H]2[C@H]2C=CC=NN21	0	0	0	6.8*	0	0	2
Brc1cccc(-c2nc(-c3ccncc3)no2)c1	7	-1	0	-1	4	nt	nt
COc1ccc(Cl)cc1S(=O)(=O)N1CCN=C1C	-2	1.6*	1	12*	-1	0	2
COC(=O)c1cn(CCOc2ccccc2)c2ccccc12	2	1.3*	1	6.7*	6	0	3
COc1ccccc1N1CCN(/N=C/c2cc(OC)c(O)c(OC)c2)CC1	-2	-1	0	-2	3	nt	nt
O=C(NCc1ccc(Cl)cc1)C1C2C=CC3(CN(Cc4ccccc4)C(=O)C13)O2 (stereo unspecified)	6	-1	-1	-2	1	nt	nt
O=C(Nc1nnc(-c2ccccc2)s1)c1ccc(F)cc1	3	-1	0	6.7*	3	0	2
Cc1ccc(NC(=O)CNC(=O)c2ccc(Oc3ccccc3)cc2)nc1	-2	-1	0	-1	1	nt	nt
Nc1cc2c(cc1Cl)-c1ccccc1C2	2	0	0	7.5*	12*	0	4
SMILES	SMARCA2 act	ssDAF12 agonist	DAX1 inh	hcDAF12 agonist	hgDAF12 agonist	LXRb hcDAF ctr	hcDAF12 conf
Cc1ccc(S(=O)(=O)N(C)[C@H]2C[C@H]3c4cc(N5CCOCC5)ccc4CCN3C[C@H]2[C@H](C)O)cc1	7	-1	0	-2	2	nt	nt
S=C(Nc1ccccc1)c1nc2ccccc2s1	6	1.1*	1	9.2*	12*	1	8.9*
O=S(=O)(c1ccc(F)cc1)N1CCN(CCc2ccccc2)CC1	-1	-1	0	6.8*	-3	0	-1
COc1ccc(CCNC(=O)C2CC(c3ccccc3[N+](=O)[O-])=NO2)cc1 (stereo unspecified)	5	1.3*	1	7.6*	8	1	6.6*
Cc1cccc(NCCC(=O)c2ccc([N+](=O)[O-])cc2)c1C	0	-1	0	-1	0	nt	nt
CCOc1ccc(NC(=S)N2CCCC2)cc1	-1	-1	1	0	4	nt	nt
O=C(Nc1ccccc1OC(=O)c1ccc(Cl)cc1)c1ccc(Cl)cc1	2	1	1	6	9	nt	nt
CC(=O)c1cccc(N=Nc2c(C)[nH]c3ccccc23)c1	3	1.4*	0	6.7*	-1	0	5
CCn1c(C)c(/C=N/Nc2nc3ccccc3s2)c2ccccc21	-1	0	1	12*	11*	0	4
COc1ccc(-c2nnc(SCC(=O)Nc3cc(C)on3)n2N)cc1OC	4	0	0	-2	0	nt	nt
CN(C(=O)CCc1nnc(-c2ccc(-c3ccccc3)cc2)o1)C1CCOCC1	-5	-2	-5	-6	-6	nt	nt
Cn1nnnc1SCc1nc2ccccc2s1	3	2.1*	1	8.7*	5	0	8.5*
O=S(=O)(Nc1ccc(Cl)nn1)c1ccccc1	-4	-2	0	-1	0	nt	nt
O=C(c1cc(-c2ccccc2)on1)N1CCN(c2ccccc2)CC1	0	-1	0	-1	0	nt	nt
c1ccc(NN=C(c2ccccc2)c2cccs2)cc1	-3	0	-1	1	1	nt	nt
O=C(OCc1nc2ccccc2s1)c1cnccn1	7	0	1	8.2*	7	1	9.8*
COc1ccc(Cl)cc1-c1nc(-c2ccc(Br)o2)no1	-3	1	0	8.2*	4	0	8.8*
Cc1noc(C(=O)Nc2ccc(F)cc2F)c1Cl	6	0	0	0	3	nt	nt
CN1CCN(C(=O)c2cc3sc4ccccc4c3s2)CC1	6	0	4.5*	7.3*	13*	1	5
C=CC[C@@H](CC(=O)N(CCO)Cc1ccccc1)C(=O)N[C@H](COC(=O)[C@@H](CC=C)Cc1ccc(F)cc1)c1ccccc1	-1	-1	-1	7.6*	0	0	1
O=S(=O)(/C=C/c1ccccc1)Nc1ccc(F)cc1	0	-2	-1	0	1	nt	nt
